About 83,000 compounds went through this panel and 20% of them were active in at least one assay; those are over-represented in the sample as a whole.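 Cells were grown in 96-well plates and exposed to the test compound at a single concentration for 48 hours; results are reported as percent growth, with values below 10 considered active.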 Calls of active or inactive are those of the source.
Experiments:
Test in all cases: NCI-60 one-dose screen, 48 h (100 = growth as untreated, 0 = no growth, -100 = all killed)
Conditions in all cases: 10 µM unless noted
SR leukemia = tested on: SR leukemia
RPMI-8226 leukemia = tested on: RPMI-8226 leukemia
OVCAR-8 ovarian = tested on: OVCAR-8 ovarian
OVCAR-5 ovarian = tested on: OVCAR-5 ovarian
OVCAR-4 ovarian = tested on: OVCAR-4 ovarian
SK-OV-3 ovarian = tested on: SK-OV-3 ovarian
IGROV1 ovarian = tested on: IGROV1 ovarian
OVCAR-3 ovarian = tested on: OVCAR-3 ovarian
HS 578T breast = tested on: HS 578T breast
NCI/ADR-RES ovarian = tested on: NCI/ADR-RES ovarian

Measured: growth

Nc1n[nH]c2cccc(C#Cc3cccc(NC(=O)c4cc(F)cc(C(F)(F)F)c4)c3)c12
inactive: SR leukemia 60.5% | RPMI-8226 leukemia 63.8% | OVCAR-8 ovarian 94.2% | OVCAR-5 ovarian 70.8% | OVCAR-4 ovarian 90.5% | SK-OV-3 ovarian 114% | IGROV1 ovarian 25.5% | OVCAR-3 ovarian 80.7% | HS 578T breast 36.8% | NCI/ADR-RES ovarian 93.1%

CCCCCCCC[C@@H]1N[C@@H](C(=O)OC)Cc2c1[nH]c1ccccc21
inactive: SR leukemia 107% | RPMI-8226 leukemia 95.4% | OVCAR-8 ovarian 98.6% | OVCAR-5 ovarian 89% | OVCAR-4 ovarian 91.9% | SK-OV-3 ovarian 101% | IGROV1 ovarian 82.9% | OVCAR-3 ovarian 101% | HS 578T breast 91.7% | NCI/ADR-RES ovarian 86.5%

Cc1nc2sc(C(=O)Nc3ccc(Br)cc3)c(N)c2cc1C(O)c1ccccc1 (stereo not given)
inactive: SR leukemia 14.9% | RPMI-8226 leukemia 55.4% | OVCAR-8 ovarian 75.2% | OVCAR-5 ovarian 92% | OVCAR-4 ovarian 59.3% | SK-OV-3 ovarian 78.3% | IGROV1 ovarian 75.1% | OVCAR-3 ovarian 73.9% | HS 578T breast 74.1% | NCI/ADR-RES ovarian 59.7%

CCC(C(=O)[C@@H](C)[C@@H](O)[C@H](C)[C@@H]1O[C@@H]([C@@H](CC)C(=O)ONC(=O)c2ccccc2)CC[C@@H]1C)[C@H]1O[C@]2(C=CC(=O)[C@]3(CC[C@@](C)([C@H]4CC[C@](O)(CC)[C@H](C)O4)O3)O2)[C@H](C)C[C@@H]1C (stereo not given in full)
active: SR leukemia -22.5% | RPMI-8226 leukemia 7.88% | OVCAR-5 ovarian -4.48% | IGROV1 ovarian -76.2% | OVCAR-3 ovarian -71.1% | HS 578T breast -2.36%
inactive: OVCAR-8 ovarian 12.2% | OVCAR-4 ovarian 35.6% | SK-OV-3 ovarian 95.2% | NCI/ADR-RES ovarian 12.1%

N=C(N)c1ccc(-c2ccc(-c3ccc(Cl)cc3Cl)s2)cc1
inactive: OVCAR-5 ovarian 38.6% | SK-OV-3 ovarian 88% | HS 578T breast 71.6% | NCI/ADR-RES ovarian 77.5%
active: SR leukemia 4.31% | RPMI-8226 leukemia -24.4% | OVCAR-8 ovarian -21.3% | OVCAR-4 ovarian -16.2% | IGROV1 ovarian -37.5% | OVCAR-3 ovarian -16.4%

CCOC(=O)c1c(C(=O)c2cn(C)c3ccc(Br)cc23)c(-c2cn(C)c3ccc(Br)cc23)n(NC(=O)OC(C)(C)C)c1C
inactive: SR leukemia 89.1% [100 µM] | RPMI-8226 leukemia 69.2% [100 µM] | OVCAR-8 ovarian 71.8% [100 µM] | OVCAR-5 ovarian 92.3% [100 µM] | OVCAR-4 ovarian 105% [100 µM] | SK-OV-3 ovarian 54.8% [100 µM] | IGROV1 ovarian 70.7% [100 µM] | OVCAR-3 ovarian 88.5% [100 µM] | HS 578T breast 46.8% [100 µM] | NCI/ADR-RES ovarian 85.4% [100 µM]

CC1(C)COB(OCC(C)(C)COB2OCC(C)(C)CO2)OC1
inactive: SR leukemia 102% | RPMI-8226 leukemia 118% | OVCAR-8 ovarian 100% | OVCAR-5 ovarian 108% | OVCAR-4 ovarian 113% | SK-OV-3 ovarian 109% | IGROV1 ovarian 105% | OVCAR-3 ovarian 110% | HS 578T breast 108% | NCI/ADR-RES ovarian 109%

COC1=CC(c2ccc[nH]2)=N/C1=C\c1[nH]c(C)c(CC(=O)OCc2ccccc2)c1CCC(=O)OCc1ccccc1
active: SR leukemia -36.2% | RPMI-8226 leukemia -50.8% | OVCAR-8 ovarian -18.9% | OVCAR-5 ovarian -17.1% | SK-OV-3 ovarian -13.6% | OVCAR-3 ovarian -86.8% | HS 578T breast -18.9% | NCI/ADR-RES ovarian -26.4%
inactive: OVCAR-4 ovarian 13.6% | IGROV1 ovarian 12.6%

CC(=O)N1N=C(c2ccc(Nc3nc(Nc4ccccc4)nc(Nc4ccccc4)n3)cc2)CC1c1cccc([N+](=O)[O-])c1 (stereo not given)
inactive: SR leukemia 83.8% | RPMI-8226 leukemia 68% | OVCAR-8 ovarian 92.6% | OVCAR-5 ovarian 87.6% | OVCAR-4 ovarian 91.2% | SK-OV-3 ovarian 103% | IGROV1 ovarian 79.4% | OVCAR-3 ovarian 98.1% | HS 578T breast 88.6% | NCI/ADR-RES ovarian 94.7%

CN(/C(N)=N/N=C/c1c2ccccc2cc2ccccc12)C1CCCCC1
active: SR leukemia 0.552% | RPMI-8226 leukemia 2.66%
inactive: OVCAR-8 ovarian 56.3% | OVCAR-5 ovarian 78.8% | OVCAR-4 ovarian 27.6% | SK-OV-3 ovarian 66% | IGROV1 ovarian 40.3% | OVCAR-3 ovarian 58.8% | HS 578T breast 66.6% | NCI/ADR-RES ovarian 45%

CC(=O)Oc1ccc(/C(=C(\C)c2ccc(Cl)cc2)c2ccc(OCCN3CCCCC3)cc2)cc1
active: SR leukemia -27.3% | RPMI-8226 leukemia 9.5%
inactive: OVCAR-8 ovarian 57.1% | OVCAR-5 ovarian 75.1% | OVCAR-4 ovarian 57.1% | SK-OV-3 ovarian 54.6% | IGROV1 ovarian 61.8% | OVCAR-3 ovarian 66.7% | HS 578T breast 52.9% | NCI/ADR-RES ovarian 50%

COC1/C=C/OC2(C)Oc3c(C)c(O)c4c(O)c(c(/C=N/Nc5ccc([N+](=O)[O-])cc5[N+](=O)[O-])c(O)c4c3C2=O)NC(=O)C(C)=C/C=C/C(C)C(O)C(C)C(O)C(C)C(OC(C)=O)C1C (stereo not given)
active: SR leukemia 7.02% | RPMI-8226 leukemia 7.67% | OVCAR-3 ovarian -42.1%
inactive: OVCAR-8 ovarian 27.3% | OVCAR-5 ovarian 48.3% | OVCAR-4 ovarian 35% | SK-OV-3 ovarian 112% | IGROV1 ovarian 28.5% | HS 578T breast 20% | NCI/ADR-RES ovarian 76.7%

CC(C)C1=NOC(=O)C1=Cc1cn(-c2ccccc2)nc1-c1ccc(F)cc1
inactive: OVCAR-8 ovarian 60.2% | OVCAR-5 ovarian 95.2% | OVCAR-4 ovarian 94.1% | SK-OV-3 ovarian 107% | IGROV1 ovarian 61.3% | OVCAR-3 ovarian 64% | HS 578T breast 49.6% | NCI/ADR-RES ovarian 101%
active: SR leukemia -17% | RPMI-8226 leukemia -17.4%

CCc1ncnc2c1ccn2C(C)c1ccc(OC)c(F)c1 (stereo not given)
inactive: SR leukemia 16.5% | RPMI-8226 leukemia 37.2% | OVCAR-8 ovarian 49.2% | OVCAR-5 ovarian 88.1% | OVCAR-4 ovarian 54.9% | SK-OV-3 ovarian 53.6% | IGROV1 ovarian 54.9% | OVCAR-3 ovarian 34.8% | HS 578T breast 69.2% | NCI/ADR-RES ovarian 44.6%

O=C(O)c1ccc(-n2cc(/C=N/Nc3ccccc3)c(-c3ccc(F)cc3F)n2)cc1
inactive: SR leukemia 72% | RPMI-8226 leukemia 50% | OVCAR-8 ovarian 53.3% | OVCAR-5 ovarian 57.6% | OVCAR-4 ovarian 80.4% | SK-OV-3 ovarian 89.1% | IGROV1 ovarian 52.6% | OVCAR-3 ovarian 62.3% | HS 578T breast 68.6% | NCI/ADR-RES ovarian 56.7%

O=C1c2c(c3c4ccccc4[nH]c3c3ccc4ccccc4c23)C(=O)N1CCN1CCOCC1
active: RPMI-8226 leukemia 7.91%
inactive: SR leukemia 13.1% | OVCAR-8 ovarian 31.5% | OVCAR-5 ovarian 71.7% | OVCAR-4 ovarian 57.7% | SK-OV-3 ovarian 81.2% | IGROV1 ovarian 30% | OVCAR-3 ovarian 44.1% | HS 578T breast 62.5% | NCI/ADR-RES ovarian 21.1%

Cc1nc2sc(C(=O)Nc3cccc4ccccc34)c(N)c2cc1C(O)c1ccccc1 (stereo not given)
active: SR leukemia -1.98% | RPMI-8226 leukemia 0.145% | OVCAR-8 ovarian 5.13% | SK-OV-3 ovarian 8.83% | OVCAR-3 ovarian -5.29% | HS 578T breast 8.1% | NCI/ADR-RES ovarian 2.93%
inactive: OVCAR-5 ovarian 37.4% | OVCAR-4 ovarian 60% | IGROV1 ovarian 14.4%

Nc1ncnc2c1N=C(c1ccc(Br)cc1)CC(c1cccc(Nc3ccnc4cc(C(F)(F)F)ccc34)c1)N2 (stereo not given)
inactive: SR leukemia 22.1% | RPMI-8226 leukemia 12.7% | OVCAR-8 ovarian 69.9% | OVCAR-5 ovarian 88.7% | OVCAR-4 ovarian 76.8% | SK-OV-3 ovarian 45.7% | IGROV1 ovarian 65.7% | OVCAR-3 ovarian 83.9% | HS 578T breast 65% | NCI/ADR-RES ovarian 66.9%

O=C(CSc1nnc(-c2cnccn2)n1-c1ccccc1)c1ccc(Cl)cc1
inactive: SR leukemia 90.8% | RPMI-8226 leukemia 92% | OVCAR-8 ovarian 100% | OVCAR-5 ovarian 96.9% | OVCAR-4 ovarian 105% | SK-OV-3 ovarian 108% | IGROV1 ovarian 106% | OVCAR-3 ovarian 98.3% | HS 578T breast 104% | NCI/ADR-RES ovarian 104%

COc1ccc(-c2cc(-c3cccnc3)nc3sc4c(=O)[nH]c(-c5ccc(Cl)cc5)nc4c23)cc1OC
inactive: SR leukemia 87.5% | RPMI-8226 leukemia 88.8% | OVCAR-8 ovarian 92.2% | OVCAR-5 ovarian 98.2% | OVCAR-4 ovarian 87.9% | SK-OV-3 ovarian 95.2% | IGROV1 ovarian 90.3% | OVCAR-3 ovarian 102% | HS 578T breast 92% | NCI/ADR-RES ovarian 98%

COc1ccc(-c2nn(-c3cccc(Cl)c3)cc2-c2cc(-c3ccc(Br)cc3)nc(N)n2)cc1
inactive: SR leukemia 82% | RPMI-8226 leukemia 84.1% | OVCAR-8 ovarian 98.9% | OVCAR-5 ovarian 97.2% | OVCAR-4 ovarian 96% | SK-OV-3 ovarian 102% | IGROV1 ovarian 89.2% | OVCAR-3 ovarian 107% | HS 578T breast 99.7% | NCI/ADR-RES ovarian 99.8%

Cc1ccc(-c2nc([P+](c3ccccc3)(c3ccccc3)c3ccccc3)c(S(=O)(=O)c3ccc(C)cc3)o2)cc1
active: SR leukemia -10.9% | RPMI-8226 leukemia -28.2% | OVCAR-8 ovarian 8.26% | OVCAR-3 ovarian 0.238% | HS 578T breast -9.93%
inactive: OVCAR-5 ovarian 25.1% | OVCAR-4 ovarian 14.2% | SK-OV-3 ovarian 64.8% | IGROV1 ovarian 26.4% | NCI/ADR-RES ovarian 59.5%

CCCCCC(/C=N\NC(=S)N/N=C/C(=C/c1ccccc1)CCCCC)=C\c1ccccc1
inactive: SR leukemia 56.2% | RPMI-8226 leukemia 44.7% | OVCAR-8 ovarian 64.4% | OVCAR-5 ovarian 105% | OVCAR-4 ovarian 56.2% | SK-OV-3 ovarian 85.9% | IGROV1 ovarian 64.1% | OVCAR-3 ovarian 26.2% | HS 578T breast 73.8% | NCI/ADR-RES ovarian 60.2%

OB1OCc2cc(/C=C/c3cccc(C(F)(F)F)c3)ccc21
active: SR leukemia -1.55% | OVCAR-4 ovarian -12.9% | OVCAR-3 ovarian -27.3%
inactive: RPMI-8226 leukemia 15.7% | OVCAR-8 ovarian 10.8% | OVCAR-5 ovarian 37.6% | SK-OV-3 ovarian 15.9% | IGROV1 ovarian 16.8% | HS 578T breast 23.3% | NCI/ADR-RES ovarian 15.2%

Nc1nc2ccccc2c2c(=O)c3cccc(Cl)c3sc12
inactive: SR leukemia 89% | RPMI-8226 leukemia 96.1% | OVCAR-8 ovarian 94% | OVCAR-5 ovarian 75% | OVCAR-4 ovarian 81.1% | SK-OV-3 ovarian 86.5% | IGROV1 ovarian 73.8% | OVCAR-3 ovarian 115% | HS 578T breast 101% | NCI/ADR-RES ovarian 93.1%

COc1cc(OCc2cccc(Br)c2C)cc(OC)c1C=O
inactive: SR leukemia 82.6% | RPMI-8226 leukemia 52.8% | OVCAR-8 ovarian 89.9% | OVCAR-5 ovarian 55.5% | OVCAR-4 ovarian 67.7% | SK-OV-3 ovarian 94.8% | IGROV1 ovarian 61.8% | OVCAR-3 ovarian 87.1% | HS 578T breast 89.1% | NCI/ADR-RES ovarian 89.7%
